Data from PMC11006913.
Residue numbers refer to the chain shown, from its start.

Key:
Assay in all cases: PBM; 200 nM protein, PBS
Settings in all cases: dsDNA, one strand shown
SIX6 [1] = target: T1, SIX6 (Homo sapiens, UniProt O95475 114-200, L167I)
T1 sequence: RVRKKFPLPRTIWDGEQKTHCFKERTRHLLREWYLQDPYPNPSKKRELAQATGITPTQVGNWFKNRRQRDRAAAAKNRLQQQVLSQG

SIX6 [2] = target: T2, SIX6 (Homo sapiens, UniProt O95475 114-200, L143V)
T2 sequence: T1 sequence with L30V, I54L

SIX6 [3] = target: T3, SIX6 (Homo sapiens, UniProt O95475 114-200, H141N)
T3 sequence: T1 sequence with H28N, I54L

SIX6 [4] = target: T4, SIX6 (Homo sapiens, UniProt O95475 114-200, T165P)
T4 sequence: T1 sequence with T52P, I54L

SIX6 [5] = target: T5, SIX6 (Homo sapiens, UniProt O95475 114-200, L167M)
T5 sequence: T1 sequence with I54M

SIX6 [6] = target: T6, SIX6 (Homo sapiens, UniProt O95475 114-200, L143M)
T6 sequence: T1 sequence with L30M, I54L

SIX6 [7] = target: T7, SIX6 (Homo sapiens, UniProt O95475 114-200, L143I)
T7 sequence: T1 sequence with L30I, I54L

SIX6 [8] = target: T8, SIX6 (Homo sapiens, UniProt O95475 114-200, T165G)
T8 sequence: T1 sequence with T52G, I54L

SIX6 [9] = target: T9, SIX6 (Homo sapiens, UniProt O95475 114-200, T139Q)
T9 sequence: T1 sequence with T26Q, I54L

SIX6 [10] = target: T10, SIX6 (Homo sapiens, UniProt O95475 114-200, T165A)
T10 sequence: T1 sequence with T52A, I54L

SIX6 [11] = target: T11, SIX6 (Homo sapiens, UniProt O95475 114-200, L167V)
T11 sequence: T1 sequence with I54V

SIX6 [12] = target: T12, SIX6 (Homo sapiens, UniProt O95475 114-200)
T12 sequence: T1 sequence with I54L

SIX6 [13] = target: T13, SIX6 (Homo sapiens, UniProt O95475 114-200, T165I)
T13 sequence: T1 sequence with T52I, I54L

Sequence	binding signal (SIX6 [1])	binding signal (SIX6 [2])	binding signal (SIX6 [3])	binding signal (SIX6 [4])	binding signal (SIX6 [5])	binding signal (SIX6 [6])	binding signal (SIX6 [7])	binding signal (SIX6 [8])	binding signal (SIX6 [9])	binding signal (SIX6 [10])	binding signal (SIX6 [11])	binding signal (SIX6 [12])	binding signal (SIX6 [13])
GATACATA	11.1 upbm affinity estimate (log intensity, higher = more binding, comparable within an allelic series)	10.4 upbm affinity estimate (log intensity, higher = more binding, comparable within an allelic series)	11 upbm affinity estimate (log intensity, higher = more binding, comparable within an allelic series)	10 upbm affinity estimate (log intensity, higher = more binding, comparable within an allelic series)	10.7 upbm affinity estimate (log intensity, higher = more binding, comparable within an allelic series)	10.9 upbm affinity estimate (log intensity, higher = more binding, comparable within an allelic series)	10.4 upbm affinity estimate (log intensity, higher = more binding, comparable within an allelic series)	11 upbm affinity estimate (log intensity, higher = more binding, comparable within an allelic series)	11.1 upbm affinity estimate (log intensity, higher = more binding, comparable within an allelic series)	11 upbm affinity estimate (log intensity, higher = more binding, comparable within an allelic series)	10.8 upbm affinity estimate (log intensity, higher = more binding, comparable within an allelic series)	10.9 upbm affinity estimate (log intensity, higher = more binding, comparable within an allelic series)	10.8 upbm affinity estimate (log intensity, higher = more binding, comparable within an allelic series)
CGGTATCA	11.3 upbm affinity estimate (log intensity, higher = more binding, comparable within an allelic series)	10.3 upbm affinity estimate (log intensity, higher = more binding, comparable within an allelic series)	11.3 upbm affinity estimate (log intensity, higher = more binding, comparable within an allelic series)	9.64 upbm affinity estimate (log intensity, higher = more binding, comparable within an allelic series)	10.6 upbm affinity estimate (log intensity, higher = more binding, comparable within an allelic series)	11 upbm affinity estimate (log intensity, higher = more binding, comparable within an allelic series)	10.4 upbm affinity estimate (log intensity, higher = more binding, comparable within an allelic series)	11.5 upbm affinity estimate (log intensity, higher = more binding, comparable within an allelic series)	11.4 upbm affinity estimate (log intensity, higher = more binding, comparable within an allelic series)	11.3 upbm affinity estimate (log intensity, higher = more binding, comparable within an allelic series)	11 upbm affinity estimate (log intensity, higher = more binding, comparable within an allelic series)	11.1 upbm affinity estimate (log intensity, higher = more binding, comparable within an allelic series)	11 upbm affinity estimate (log intensity, higher = more binding, comparable within an allelic series)
ATACCCAT	10.6 upbm affinity estimate (log intensity, higher = more binding, comparable within an allelic series)	10.1 upbm affinity estimate (log intensity, higher = more binding, comparable within an allelic series)	10.6 upbm affinity estimate (log intensity, higher = more binding, comparable within an allelic series)	9.74 upbm affinity estimate (log intensity, higher = more binding, comparable within an allelic series)	10.4 upbm affinity estimate (log intensity, higher = more binding, comparable within an allelic series)	10.6 upbm affinity estimate (log intensity, higher = more binding, comparable within an allelic series)	10.1 upbm affinity estimate (log intensity, higher = more binding, comparable within an allelic series)	10.7 upbm affinity estimate (log intensity, higher = more binding, comparable within an allelic series)	10.8 upbm affinity estimate (log intensity, higher = more binding, comparable within an allelic series)	10.5 upbm affinity estimate (log intensity, higher = more binding, comparable within an allelic series)	10.4 upbm affinity estimate (log intensity, higher = more binding, comparable within an allelic series)	10.6 upbm affinity estimate (log intensity, higher = more binding, comparable within an allelic series)	10.4 upbm affinity estimate (log intensity, higher = more binding, comparable within an allelic series)
CGTATCAC	11.2 upbm affinity estimate (log intensity, higher = more binding, comparable within an allelic series)	10.3 upbm affinity estimate (log intensity, higher = more binding, comparable within an allelic series)	11.3 upbm affinity estimate (log intensity, higher = more binding, comparable within an allelic series)	9.61 upbm affinity estimate (log intensity, higher = more binding, comparable within an allelic series)	10.6 upbm affinity estimate (log intensity, higher = more binding, comparable within an allelic series)	11 upbm affinity estimate (log intensity, higher = more binding, comparable within an allelic series)	10.4 upbm affinity estimate (log intensity, higher = more binding, comparable within an allelic series)	11.3 upbm affinity estimate (log intensity, higher = more binding, comparable within an allelic series)	11.3 upbm affinity estimate (log intensity, higher = more binding, comparable within an allelic series)	11.2 upbm affinity estimate (log intensity, higher = more binding, comparable within an allelic series)	11 upbm affinity estimate (log intensity, higher = more binding, comparable within an allelic series)	11 upbm affinity estimate (log intensity, higher = more binding, comparable within an allelic series)	11.1 upbm affinity estimate (log intensity, higher = more binding, comparable within an allelic series)
